In PubChem BioAssay (NCATS):
“And” between values parts separate entries of the source, which are not always exact repeats. Equal entries are not always repeated. Results filed as inconclusive are left out. Some structures have more than one record in an assay (separate samples or runs), and their calls can disagree. The source made the active and inactive calls. Unless noted, calls come from the whole dose curve; as a rule, active = well fitted curve in either direction with a large enough effect (not every such curve was filed as active); inconclusive = small, poorly fitted or top-dose-only effect, or another doubt; inactive = flat fitted curve, though single readings scatter.

Experiments:
[1] = AP1 Signaling Pathway (AID 357); settings: ME-180 (cervical carcinoma) AP-1-bla reporter, EGF-induced, beta-lactamase ratio, 5 h; at 38 µM (top of the series) unless noted;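 note: ME-180 reporter cells stimulated with EGF at its EC50 level; % is set by controls: 0 for no effect and ±100 for the full control effect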
Summary of the method: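 AP-1-bla ME-180 cells, Opti-MEM + 0.5% dialyzed FBS, plated overnight 37 °C. Cpd titration + EC50 EGF, 5 h 37 °C. CCF4 2.5 h RT; ex 405, em 460/530 ratio → %activity, AC50.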

[2] = target: Cytochrome P450 1A2 (Homo sapiens) (UniProt P05177); assay: p450-cyp1a2 (AID 410; calls by dose curve; note: potency is the fitted concentration of half-maximal effect;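 for activity change, negative = inhibition: -100% = full effect of reference inhibitor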)
Cytochrome P450 1A2 (Homo sapiens), sequence (P05177 whole entry, looked up): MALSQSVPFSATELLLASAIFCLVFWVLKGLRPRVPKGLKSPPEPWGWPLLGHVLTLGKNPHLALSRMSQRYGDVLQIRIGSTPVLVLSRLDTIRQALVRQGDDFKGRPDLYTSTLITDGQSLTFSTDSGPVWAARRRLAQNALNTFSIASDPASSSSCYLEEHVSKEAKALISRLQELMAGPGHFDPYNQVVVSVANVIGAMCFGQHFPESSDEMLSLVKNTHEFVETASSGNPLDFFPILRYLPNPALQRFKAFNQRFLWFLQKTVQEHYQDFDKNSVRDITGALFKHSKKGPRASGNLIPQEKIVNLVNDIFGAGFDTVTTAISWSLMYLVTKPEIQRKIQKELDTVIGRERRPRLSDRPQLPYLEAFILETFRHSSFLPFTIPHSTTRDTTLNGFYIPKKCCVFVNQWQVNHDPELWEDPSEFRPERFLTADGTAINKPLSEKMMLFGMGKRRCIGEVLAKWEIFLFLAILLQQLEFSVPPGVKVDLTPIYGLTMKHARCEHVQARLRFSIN
Summary of the method: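 20nM CYP1A2, 100uM Luciferin-ME (=Km), 100mM KPO4; cpd 10 min RT; +NADPH regen, 60 min RT; stop/detect 20 min; luminescence. Normalized to furafylline 57 uM = full inhibition.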

[3] = NFAT Signaling Pathway (AID 444); settings: Jurkat NFAT-bla M1, carbachol, beta-lactamase ratio, 5 h; at 38 µM (top of the series) unless noted;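 note: carbachol stimulus at about its EC50 of 1 µM final; % is set by controls: 0 for no effect and ±100 for the full control effect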
Summary of the method: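 Read-out: CCF4 FRET ratio (460 nm/530 nm) after 1 h RT dye loading, used for %activity and AC50 from titration series. Cells: Jurkat NFAT-β-lactamase/M1 line, treated with compound plus 1 uM carbachol for 5 h, 37 °C.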

Compound: Cc1nc(N=Nc2cc(S(=O)(=O)O)c3cc([N+](=O)[O-])cc(S(=O)(=O)O)c3c2)c(COP(=O)(O)O)c(C=O)c1O
- activity change, negative = inhibition [1]: -0.539% (inactive)
- Potency [2]: 39.8 µM (active)
- activity change, negative = inhibition [3]: 2.42% (inactive)

Compound: O=C(O)Cc1c[nH]c2ccc(O)cc12
- activity change, negative = inhibition [1]: 21.9% (inactive)
- Potency [2]: inactive
- activity change, negative = inhibition [3]: 6.87% (inactive)

Compound: COc1ccc(CCN(C)CCc2ccc(OC)c(OC)c2)cc1OC
- activity change, negative = inhibition [1]: 10.7% (inactive)
- Potency [2]: inactive
- activity change, negative = inhibition [3]: -20.2% (inactive)

Compound: N=C(N)SCCN
- activity change, negative = inhibition [1]: 3.17% (inactive)
- Potency [2]: inactive and 31.6 µM (active)
- activity change, negative = inhibition [3]: -0.506% (inactive)

Compound: N#CC(C#N)=C(N)/C(C#N)=C/c1ccc(O)cc1
- activity change, negative = inhibition [1]: -3.7% (inactive)
- Potency [2]: 3.98 µM (active)
- activity change, negative = inhibition [3]: 3.6% (inactive)

Compound: N=C(N)SCCc1cnc[nH]1
- activity change, negative = inhibition [1]: 5.57% (inactive)
- Potency [2]: inactive
- activity change, negative = inhibition [3]: -4.42% (inactive)

Compound: C#CCn1c(=O)c2c(ncn2C)n(C)c1=O
- activity change, negative = inhibition [1]: 8.56% (inactive)
- Potency [2]: inactive
- activity change, negative = inhibition [3]: 5.67% (inactive)

Compound: O=C1Cc2c([nH]c3ccc(Br)cc23)-c2ccccc2N1
- activity change, negative = inhibition [1]: -104% (active)
- Potency [2]: 1.26 µM (active) and 158 nM (active)
- activity change, negative = inhibition [3]: -74.4% (active)

Compound: Cn1c(=O)c2[nH]c(C3CCCC3)nc2n(C)c1=O
- activity change, negative = inhibition [1]: 0.66% (inactive)
- Potency [2]: 12.6 µM (active)
- activity change, negative = inhibition [3]: 3.19% (inactive)

Compound: NOCC(=O)O
- activity change, negative = inhibition [1]: 12.3% (inactive)
- Potency [2]: inactive
- activity change, negative = inhibition [3]: -5.75% (inactive)

Compound: Nc1ccc(N2C(=O)c3ccccc3C2=O)c(Cl)c1
- activity change, negative = inhibition [1]: -5.66% (inactive)
- Potency [2]: inactive
- activity change, negative = inhibition [3]: 7.18% (inactive)

Compound: NC(N)=NC(N)=Nc1cccc(Cl)c1
- activity change, negative = inhibition [1]: -8.78% (inactive)
- Potency [2]: inactive
- activity change, negative = inhibition [3]: 7.69% (inactive)

Compound: N#C/C(=C\c1ccc(O)c(O)c1)C(=O)NCCCNC(=O)/C(C#N)=C/c1ccc(O)c(O)c1
- activity change, negative = inhibition [1]: -12.1% (inactive)
- Potency [2]: inactive
- activity change, negative = inhibition [3]: 7.05% (inactive)

Compound: N=C(N)c1ccc(N)cc1
- activity change, negative = inhibition [1]: 6.35% (inactive)
- Potency [2]: inactive
- activity change, negative = inhibition [3]: 5.12% (inactive)

Compound: C[C@H](NC(=O)/C(C#N)=C/c1ccc(O)c(O)c1)c1ccccc1
- activity change, negative = inhibition [1]: -18.9% (inactive) and -19.7% (inactive)
- Potency [2]: 31.6 µM (active) and 15.8 µM (active)
- activity change, negative = inhibition [3]: -20.6% (inactive) and -13.5% (inactive)

Compound: N[C@H](C(=O)O)c1cc(O)cc(O)c1
- activity change, negative = inhibition [1]: 7.53% (inactive)
- Potency [2]: inactive and 31.6 µM (active)
- activity change, negative = inhibition [3]: -1.35% (inactive)

Compound: O=C(O)c1cccnc1C(=O)O
- activity change, negative = inhibition [1]: -4.89% (inactive)
- Potency [2]: inactive
- activity change, negative = inhibition [3]: -4.14% (inactive)
